The panel holds about 83,000 compounds, 20% with a hit somewhere; the sample as a whole holds those more often.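 In brief: 96-well plates, 48 h treatment, single concentration, percent growth endpoint.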 Unmarked numbers belong to inactive results. Active and inactive are the calls of the source. The calls were made as follows: active = growth percent below 10; inactive = the rest.

Three compounds from PubChem BioAssay (NCI) can be followed below.

This assay relates to MDA-MB-468 breast. Kind of assay: NCI-60 one-dose screen, 48 h (100 = growth as untreated, 0 = no growth, -100 = all killed). The conditions noted are these: 10 µM unless noted.
For `CCN(CC)CCCC(C)Nc1c2c(nc3ccc(OC)cc13)CCCC2` (stereo not drawn), the growth was 98.8%.
For `CC(C)(C)N1CCC1C(N)=O` (stereo not drawn), the growth was 108%.
Take `Cc1ccc2nc3ccccc3c(NCc3ccc(Cl)cc3)c2c1`: the growth is -21.7% (active).
